Among all 5,500 compounds or so, about 2,000 (36%) were called active. Not shown: some 18% with an inconclusive outcome. Rule as the data show it: active = normalized growth mostly below about 0.91 (no sharp cut-off); inconclusive = no clear call, values can overlap the other calls; inactive = mostly above about 0.92. The list shows a part of the results.
Experiment: chemical genetic growth profiling, strain panel (AID 1159580);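 also: tested at 20 µM; growth read once vehicle control cultures reached saturation at 30 °C; 1 = growth at the plate median or of vehicle wells; lower values mean less growth of the strain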
Conditions: growth OD

Measured: normalized growth

CC1NC(=O)NC1=O (stereo unspecified)
inactive: S. cerevisiae deletion strains, locus YAL013W, strain DEP1, stronger effect = lower value 0.968 | S. cerevisiae deletion strains, locus YBR021W, strain FUR4, stronger effect = lower value 1.01 | S. cerevisiae deletion strains, locus YBR229C, strain ROT2, stronger effect = lower value 0.996 | S. cerevisiae deletion strains, locus YCL029C, strain bik1, stronger effect = lower value 1.01 | S. cerevisiae deletion strains, locus YDL035C, strain GPR1, stronger effect = lower value 0.987 | S. cerevisiae deletion strains, locus YDL074C, strain BRE1, stronger effect = lower value 1 | S. cerevisiae deletion strains, locus YDL101C, strain DUN1, stronger effect = lower value 1 | S. cerevisiae deletion strains, locus YDL134C, strain PPH21, stronger effect = lower value 1.01 | S. cerevisiae deletion strains, locus YDL185W, strain tfp1, stronger effect = lower value 1.01 | S. cerevisiae deletion strains, locus YDL192W, strain arf1, stronger effect = lower value 1.01 | S. cerevisiae deletion strains, locus YDR101C, strain arx1, stronger effect = lower value 1 | S. cerevisiae deletion strains, locus YDR150W, strain NUM1, stronger effect = lower value 1.02 | S. cerevisiae deletion strains, locus YDR162C, strain NBP2, stronger effect = lower value 1 | S. cerevisiae deletion strains, locus YDR318W, strain mcm21, stronger effect = lower value 1.02 | S. cerevisiae deletion strains, locus YDR388W, stronger effect = lower value 1.01 | S. cerevisiae deletion strains, locus YDR502C, strain sam2, stronger effect = lower value 1.01 | S. cerevisiae deletion strains, locus YEL061C, strain CIN8, stronger effect = lower value 0.997 | S. cerevisiae deletion strains, locus YER110C, stronger effect = lower value 1.01 | S. cerevisiae deletion strains, locus YER155C, strain BEM2, stronger effect = lower value 0.995 | S. cerevisiae deletion strains, locus YER167W, strain BCK2, stronger effect = lower value 0.998 | S. cerevisiae deletion strains, locus YGL078C, strain dbp3, stronger effect = lower value 1.01 | S. cerevisiae deletion strains, locus YGL086W, strain mad1, stronger effect = lower value 1.02 | S. cerevisiae deletion strains, locus YGL248W, strain PDE1, stronger effect = lower value 1.01 | S. cerevisiae deletion strains, locus YGR078C, strain PAC10, stronger effect = lower value 1.01 | S. cerevisiae deletion strains, locus YGR135W, strain pre9, stronger effect = lower value 1.01 | S. cerevisiae deletion strains, locus YGR229C, strain SMI1, stronger effect = lower value 0.986 | S. cerevisiae deletion strains, locus YGR252W, strain gcn5, stronger effect = lower value 1.02 | S. cerevisiae deletion strains, locus YHR030C, strain SLT2, stronger effect = lower value 1 | S. cerevisiae deletion strains, locus YHR079C, strain IRE1 (second series), stronger effect = lower value 1 | S. cerevisiae deletion strains, locus YHR094C, strain hxt1, stronger effect = lower value 1.01 | S. cerevisiae deletion strains, locus YHR129C, strain ARP1, stronger effect = lower value 0.999 | S. cerevisiae deletion strains, locus YHR200W, strain rpn10, stronger effect = lower value 1.01 | S. cerevisiae deletion strains, locus YIL066C, strain RNR3, stronger effect = lower value 0.99 | S. cerevisiae deletion strains, locus YIL073C, strain SPO22, stronger effect = lower value 1.07 | S. cerevisiae deletion strains, locus YIL125W, strain kgd1, stronger effect = lower value 1.02 | S. cerevisiae deletion strains, locus YIR030C, strain dcg1, stronger effect = lower value 1 | S. cerevisiae deletion strains, locus YJL095W, strain BCK1, stronger effect = lower value 0.986 | S. cerevisiae deletion strains, locus YJL134W, strain LCB3, stronger effect = lower value 0.994 | S. cerevisiae deletion strains, locus YJL168C, strain set2, stronger effect = lower value 1 | S. cerevisiae deletion strains, locus YJL187C, strain SWE1 (second series), stronger effect = lower value 0.999 | S. cerevisiae deletion strains, locus YJR043C, strain POL32, stronger effect = lower value 1.01 | S. cerevisiae deletion strains, locus YJR075W, strain HOC1, stronger effect = lower value 0.993 | S. cerevisiae deletion strains, locus YKL009W, strain mrt4, stronger effect = lower value 1.03 | S. cerevisiae deletion strains, locus YKL068W, stronger effect = lower value 1.01 | S. cerevisiae deletion strains, locus YKL085W, strain MDH1 (second series), stronger effect = lower value 1 | S. cerevisiae deletion strains, locus YKL085W, strain MDH1, stronger effect = lower value 1 | S. cerevisiae deletion strains, locus YKL190W, strain CNB1, stronger effect = lower value 1 | S. cerevisiae deletion strains, locus YKR001C, strain vps1, stronger effect = lower value 1.02 | S. cerevisiae deletion strains, locus YLR039C, strain RIC1, stronger effect = lower value 1.02 | S. cerevisiae deletion strains, locus YLR058C, strain SHM2, stronger effect = lower value 1 | S. cerevisiae deletion strains, locus YLR102C, strain apc9, stronger effect = lower value 1.01 | S. cerevisiae deletion strains, locus YLR262C, strain YPT6, stronger effect = lower value 1.02 | S. cerevisiae deletion strains, locus YLR268W, strain sec22, stronger effect = lower value 1 | S. cerevisiae deletion strains, locus YLR330W, strain CHS5, stronger effect = lower value 1 | S. cerevisiae deletion strains, locus YLR342W, strain FKS1 (second series), stronger effect = lower value 1 | S. cerevisiae deletion strains, locus YLR371W, strain rom2, stronger effect = lower value 1.01 | S. cerevisiae deletion strains, locus YLR418C, strain cdc73, stronger effect = lower value 1.01 | S. cerevisiae deletion strains, locus YML016C, strain PPZ1, stronger effect = lower value 1 | S. cerevisiae deletion strains, locus YML032C, strain rad52, stronger effect = lower value 1.02 | S. cerevisiae deletion strains, locus YML124C, strain tub3, stronger effect = lower value 1.01 | S. cerevisiae deletion strains, locus YMR078C, strain ctf18, stronger effect = lower value 1.01 | S. cerevisiae deletion strains, locus YMR223W, strain ubp8, stronger effect = lower value 1.01 | S. cerevisiae deletion strains, locus YMR263W, strain SAP30, stronger effect = lower value 0.994 | S. cerevisiae deletion strains, locus YMR307W, strain GAS1, stronger effect = lower value 0.983 | S. cerevisiae deletion strains, locus YNL067W, strain RPL9B, stronger effect = lower value 1 | S. cerevisiae deletion strains, locus YNL128W, strain TEP1, stronger effect = lower value 0.975 | S. cerevisiae deletion strains, locus YNL153C, strain GIM3, stronger effect = lower value 1.01 | S. cerevisiae deletion strains, locus YNL233W, strain BNI4, stronger effect = lower value 1 | S. cerevisiae deletion strains, locus YNL250W, strain rad50, stronger effect = lower value 1.01 | S. cerevisiae deletion strains, locus YNL271C, strain bni1, stronger effect = lower value 1 | S. cerevisiae deletion strains, locus YNL298W, strain CLA4, stronger effect = lower value 1.02 | S. cerevisiae deletion strains, locus YNL307C, strain MCK1, stronger effect = lower value 1.02 | S. cerevisiae deletion strains, locus YNL322C, strain KRE1, stronger effect = lower value 0.991 | S. cerevisiae deletion strains, locus YNR052C, strain pop2, stronger effect = lower value 1 | S. cerevisiae deletion strains, locus YOL006C, strain TOP1, stronger effect = lower value 1 | S. cerevisiae deletion strains, locus YOL012C, strain htz1 0.89 | S. cerevisiae deletion strains, locus YOL147C, strain pex11, stronger effect = lower value 1.02 | S. cerevisiae deletion strains, locus YOR061W, strain CKA2, stronger effect = lower value 0.998 | S. cerevisiae deletion strains, locus YOR069W, strain VPS5, stronger effect = lower value 0.998 | S. cerevisiae deletion strains, locus YOR136W, strain idh2, stronger effect = lower value 1.02 | S. cerevisiae deletion strains, locus YOR144C, strain elg1, stronger effect = lower value 1.01 | S. cerevisiae deletion strains, locus YOR184W, strain ser1, stronger effect = lower value 1.03 | S. cerevisiae deletion strains, locus YOR316C, strain cot1, stronger effect = lower value 1 | S. cerevisiae deletion strains, locus YPL055C, strain LGE1, stronger effect = lower value 0.986 | S. cerevisiae deletion strains, locus YPL241C, strain CIN2, stronger effect = lower value 1 | S. cerevisiae deletion strains, locus YPR119W, strain clb2, stronger effect = lower value 1.01 | S. cerevisiae deletion strains, locus YPR141C, strain kar3, stronger effect = lower value 1.01 | S. cerevisiae deletion strains, locus YPR163C, strain tif3, stronger effect = lower value 1.02 | S. cerevisiae deletion strains, locus YPR167C, strain met16, stronger effect = lower value 1.01 | S. cerevisiae deletion strains, strain wtn01, stronger effect = lower value 1.01 | S. cerevisiae strains, strain wild type, stronger effect = lower value 0.98

— PubChem BioAssay AID1159580 (chemical genetic matrix, 2015)
